From PubChem BioAssay (EPA / NIEHS)
Results filed as inconclusive are left out. Calls of active or inactive are those of the source. How the source made its calls, unless noted: active means hit-call score of the fitted dose curve at least 0.9, where 1 is the maximum; inactive means score below 0.9.

test system: not listed separately; test: CCTE_Deisenroth_AIME_384WELL_CTox_Inactive: Cytotoxicity Assessment (CTOX) in CCTE's 384-well Estrogen Receptor Transactivation Assay without AIME metabolic competence (metabolism negative), Deisenroth Lab (AID 2284039; active means hit-call score of the fitted dose curve at least 0.9, where 1 is the maximum;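 further: cell viability via live-cell protease substrate cleaved to fluorescent probe; cells exposed 24 h to medium preincubated 2 h with alginate-water beads without S9; loss of fluorescence signal means loss of viability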); conditions: not given
Summary of the method: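 VM7Luc4E2 cells, metabolism-negative arm: test chemicals (0.002–200 uM, 10 points) pre-incubated 2 h with alginate-water microspheres, then medium transferred to cells for 24 h. Viability read as protease-substrate cleavage to fluorescent probe; loss-of-signal, bidirectional fitting.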

Tumor necrosis factor (Homo sapiens), sequence (P01375 whole entry, looked up): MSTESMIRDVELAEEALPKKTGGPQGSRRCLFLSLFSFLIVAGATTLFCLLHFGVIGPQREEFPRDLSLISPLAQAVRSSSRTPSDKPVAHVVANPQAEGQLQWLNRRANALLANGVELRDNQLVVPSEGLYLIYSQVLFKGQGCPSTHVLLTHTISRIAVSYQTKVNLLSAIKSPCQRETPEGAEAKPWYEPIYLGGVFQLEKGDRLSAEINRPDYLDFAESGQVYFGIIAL

SMILES	outcome	AC50
CN(C)N	inactive	
Nc1ccc(Cl)c(Cl)c1	inactive	
O=C(O)CCl	inactive	
O=[N+]([O-])c1ccc(Cl)cc1	inactive	
Cc1ccc(C)c2ccccc12	inactive	
CCCCCCCCCCCCCCCC[N+](C)(C)C		100 µM (active)

read-out: not listed separately; test: BSK_BT_PBMCCytotoxicity: PBMC Cytotoxicity Assessment in the BioMAP Diversity Plus: BT Assay (AID 2284225); conditions: primary human B cells with PBMC;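 further: PBMC viability measured by Alamar Blue dye reduction fluorescence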
Summary of the method: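 PBMC (75,000/well) pretreated with compound 1 h, then activated with SEB and TSST-1 (20 ng/mL each final), incubated 90 h; Alamar Blue added 6 h, fluorescence read at 546/580 nm. Fitted relative to DMSO.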

SMILES	outcome	AC50
CCCCCCCCCCCC#N	inactive	
CC(C)CCCCCCCOC(=O)c1ccccc1C(=O)OCCCCCCCC(C)C	inactive	
O=[N+]([O-])C=Cc1ccccc1		7.36 µM (active)
Nc1ccc(-c2ccc(N)c(N)c2)cc1N	inactive	

read-out: Secreted IgG (sIgG), gene 3500; test: BSK_BT_sIgG: BioMAP Diversity Plus: BT Assay for Secreted IgG (sIgG) Biomarker Activity (AID 2284226); conditions: primary human B cells with PBMC
Summary of the method: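 Human B cell plus PBMC co-culture; secreted IgG measured by ELISA 24 h after chemical dosing. Response fitted in positive direction relative to DMSO baseline.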

SMILES	outcome	AC50
CCCCCCCCCCCC#N	inactive	
CC(C)CCCCCCCOC(=O)c1ccccc1C(=O)OCCCCCCCC(C)C	inactive	
O=[N+]([O-])C=Cc1ccccc1		5.7 µM (active)
Nc1ccc(-c2ccc(N)c(N)c2)cc1N		15.4 µM (active)

read-out: not listed separately; test: BSK_BT_Bcell_Proliferation: Viability Assessment in the BioMAP Diversity Plus: BT Assay for B cell Proliferation (AID 2284227); conditions: primary human B cells with PBMC
Summary of the method: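 Human B cells co-cultured with PBMC were dosed with test chemicals and relative cell number was quantified by SRB staining at 72 h. Cells were fixed in 10% TCA, stained with 0.1% SRB and read at 560 nm. Activity was fitted in the positive direction against DMSO.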

SMILES	outcome	AC50
CCCCCCCCCCCC#N	inactive	
CC(C)CCCCCCCOC(=O)c1ccccc1C(=O)OCCCCCCCC(C)C	inactive	
O=[N+]([O-])C=Cc1ccccc1		6.33 µM (active)
Nc1ccc(-c2ccc(N)c(N)c2)cc1N	inactive	

read-out: Interleukin 6 (IL6), IL6 (gene 3569); test: BSK_BT_xIL6: BioMAP Diversity Plus: BT Assay for Interleukin 6 (IL6) Biomarker Activity (AID 2284228); conditions: primary human B cells with PBMC
Summary of the method: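 Secreted IL-6 in the primary human B cell plus PBMC system, measured by Luminex at 24 h post-chemical, DMSO as baseline. Alamar Blue viability: 75,000 cells/well, chemical 1 h before SEB/TSST-1 (20 ng/mL each), 90 h, then 6 h dye.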

SMILES	outcome	AC50
CCCCCCCCCCCC#N	inactive	
CC(C)CCCCCCCOC(=O)c1ccccc1C(=O)OCCCCCCCC(C)C	inactive	
O=[N+]([O-])C=Cc1ccccc1		5.28 µM (active)
Nc1ccc(-c2ccc(N)c(N)c2)cc1N	inactive	

read-out: Tumor necrosis factor (Homo sapiens) (UniProt P01375); test: BSK_BT_xTNFa: BioMAP Diversity Plus: BT Assay for Tumor necrosis factor alpha (TNF-alpha) Biomarker Activity (AID 2284230); conditions: primary human B cells with PBMC
Summary of the method: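 B cells with PBMC in co-culture, dosed and sampled at 24 h; secreted TNF-alpha measured by Luminex xMAP bead assay. Activity fitted in the gain direction against DMSO as negative control and baseline.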

SMILES	outcome	AC50
CCCCCCCCCCCC#N	inactive	
CC(C)CCCCCCCOC(=O)c1ccccc1C(=O)OCCCCCCCC(C)C	inactive	
O=[N+]([O-])C=Cc1ccccc1		8.35 µM (active)
Nc1ccc(-c2ccc(N)c(N)c2)cc1N	inactive	

read-out: Vascular cell adhesion molecule 1 (VCAM1), VCAM1 (gene 7412); test: BSK_MyoF_VCAM1: BioMAP Diversity Plus: MyoF Assay for Vascular cell adhesion molecule 1 (VCAM1) Biomarker Activity (AID 2284231); conditions: primary human lung fibroblasts
Summary of the method: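 ELISA readout of VCAM-1 on human lung fibroblast cultures 24 hours after dosing, analyzed for signal gain relative to DMSO. Overt cytotoxicity was checked by sulforhodamine B total-protein staining in parallel cultures.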

SMILES	AC50	outcome
CCCCCCCCCCCC#N	30.7 µM (active)	
CC(C)CCCCCCCOC(=O)c1ccccc1C(=O)OCCCCCCCC(C)C		inactive
O=[N+]([O-])C=Cc1ccccc1	11.1 µM (active)	
Nc1ccc(-c2ccc(N)c(N)c2)cc1N	20 µM (active)	

read-out: Collagen I, COL1A1 (gene 1277); test: BSK_MyoF_CollagenI: BioMAP Diversity Plus: MyoF Assay for Collagen I Biomarker Activity (AID 2284238); conditions: primary human lung fibroblasts
Summary of the method: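 Collagen I levels measured by ELISA on human lung fibroblast cultures 24 h post-dosing, with curve fitting in the positive direction relative to DMSO; SRB staining of parallel wells marked cytotoxicity.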

SMILES	AC50	outcome
CCCCCCCCCCCC#N	20.6 µM (active)	
CC(C)CCCCCCCOC(=O)c1ccccc1C(=O)OCCCCCCCC(C)C		inactive
O=[N+]([O-])C=Cc1ccccc1	14.2 µM (active)	
Nc1ccc(-c2ccc(N)c(N)c2)cc1N		inactive

read-out: Collagen III, COL3A1 (gene 1281); test: BSK_MyoF_CollagenIII: BioMAP Diversity Plus: MyoF Assay for Collagen III Biomarker Activity (AID 2284239); conditions: primary human lung fibroblasts
Summary of the method: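 Collagen III biomarker quantified by ELISA in human lung fibroblast cultures 24 h after dosing. Activity fitted in the positive direction against DMSO as baseline.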

SMILES	AC50	outcome
CCCCCCCCCCCC#N	29.6 µM (active)	
CC(C)CCCCCCCOC(=O)c1ccccc1C(=O)OCCCCCCCC(C)C		inactive
O=[N+]([O-])C=Cc1ccccc1	13.8 µM (active)	
Nc1ccc(-c2ccc(N)c(N)c2)cc1N		inactive

read-out: Interleukin 17F (IL17F), IL17F (gene 112744); test: BSK_BT_xIL17F: BioMAP Diversity Plus: BT Assay for Interleukin 17F (IL17F) Biomarker Activity (AID 2284243); conditions: primary human B cells with PBMC
Summary of the method: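 Human B cells co-cultured with PBMC; secreted IL-17F quantified by LumineX xMAP 24 hours after chemical dosing. Activity fitted in the positive direction against DMSO negative control as baseline.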

SMILES	outcome	AC50
CCCCCCCCCCCC#N	inactive	
CC(C)CCCCCCCOC(=O)c1ccccc1C(=O)OCCCCCCCC(C)C	inactive	
O=[N+]([O-])C=Cc1ccccc1		5.05 µM (active)
Nc1ccc(-c2ccc(N)c(N)c2)cc1N		23.6 µM (active)

read-out: Actin alpha 1 (ACTA1), ACTA1 (gene 58); test: BSK_MyoF_ACTA1: BioMAP Diversity Plus: MyoF Assay for Actin alpha 1 (ACTA1) Biomarker Activity (AID 2284244); conditions: primary human lung fibroblasts
Summary of the method: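 Human lung fibroblast (MyoF system) cultures dosed with test chemical; alpha-SMA measured by ELISA 24 h after dosing, normalized to DMSO control. Cytotoxicity tracked in parallel cultures by SRB total-protein staining.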

SMILES	AC50	outcome
CCCCCCCCCCCC#N	26.5 µM (active)	
CC(C)CCCCCCCOC(=O)c1ccccc1C(=O)OCCCCCCCC(C)C		inactive
O=[N+]([O-])C=Cc1ccccc1	12.3 µM (active)	
Nc1ccc(-c2ccc(N)c(N)c2)cc1N	20 µM (active)	

read-out: Interleukin 2 (IL2), IL2 (gene 3558); test: BSK_BT_xIL2: BioMAP Diversity Plus: BT Assay for Interleukin 2 (IL2) Biomarker Activity (AID 2284245); conditions: primary human B cells with PBMC
Summary of the method: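 Human B cell plus PBMC co-culture, 24 h after chemical dosing; secreted IL-2 quantified by Luminex xMAP multiplex, fitted for signal gain against DMSO baseline.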

SMILES	outcome	AC50
CCCCCCCCCCCC#N	inactive	
CC(C)CCCCCCCOC(=O)c1ccccc1C(=O)OCCCCCCCC(C)C	inactive	
O=[N+]([O-])C=Cc1ccccc1		6.08 µM (active)
Nc1ccc(-c2ccc(N)c(N)c2)cc1N	inactive	

read-out: Basic fibroblast growth factor (bFGF), FGF2 (gene 2247); test: BSK_MyoF_bFGF: BioMAP Diversity Plus: MyoF Assay for Basic fibroblast growth factor (bFGF) Biomarker Activity (AID 2284246); conditions: primary human lung fibroblasts
Summary of the method: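 Human lung fibroblast cultures were dosed and measured 24 h later in 96-well format. bFGF biomarker levels quantified by ELISA, with activity fitted in the positive direction against DMSO.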

SMILES	AC50	outcome
CCCCCCCCCCCC#N	32.9 µM (active)	
CC(C)CCCCCCCOC(=O)c1ccccc1C(=O)OCCCCCCCC(C)C		inactive
O=[N+]([O-])C=Cc1ccccc1	11.9 µM (active)	
Nc1ccc(-c2ccc(N)c(N)c2)cc1N		inactive

read-out: Collagen IV, COL4A1 (gene 1282); test: BSK_MyoF_CollagenIV: BioMAP Diversity Plus: MyoF Assay for Collagen IV Biomarker Activity (AID 2284247); conditions: primary human lung fibroblasts
Summary of the method: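 Primary human lung fibroblasts (MyoF system) dosed 24 h; Collagen IV measured by ELISA. Activity fitted in positive direction against DMSO; cytotoxicity tracked by SRB total-protein staining in parallel cultures.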

SMILES	outcome	AC50
CCCCCCCCCCCC#N	inactive	
CC(C)CCCCCCCOC(=O)c1ccccc1C(=O)OCCCCCCCC(C)C	inactive	
O=[N+]([O-])C=Cc1ccccc1		3.97 µM (active)
Nc1ccc(-c2ccc(N)c(N)c2)cc1N	inactive	

read-out: Plasminogen activator inhibitor-1 (PAI1), SERPINE1 (gene 5054); test: BSK_MyoF_PAI1: BioMAP Diversity Plus: MyoF Assay for Plasminogen activator inhibitor-1 (PAI1) Biomarker Activity (AID 2284256); conditions: primary human lung fibroblasts;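 on outcome: PAI-1 protein level measured by ELISA in fibroblast cultures; PAI-1 read 24 h after compound addition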
Summary of the method: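 Human lung fibroblasts (MyoF system) were exposed to test chemicals for 24 h, then PAI-1 was quantified by ELISA. Activity was fitted in the positive (signal-gain) direction relative to DMSO vehicle as baseline.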

SMILES	outcome	AC50
CC(C)CCCCCCCOC(=O)c1ccccc1C(=O)OCCCCCCCC(C)C	inactive	
O=[N+]([O-])C=Cc1ccccc1		12.3 µM (active)
Nc1ccc(-c2ccc(N)c(N)c2)cc1N	inactive	

read-out: Interleukin-8 (IL8), CXCL8 (gene 3576); test: BSK_MyoF_IL8: BioMAP Diversity Plus: MyoF Assay for Interleukin-8 (IL8) Biomarker Activity (AID 2284261); conditions: primary human lung fibroblasts
Summary of the method: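 IL-8 quantified by ELISA after 24 h compound exposure of primary human lung fibroblasts. SRB staining of parallel cultures flagged cytotoxicity; DMSO served as baseline.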

SMILES	outcome	AC50
CCCCCCCCCCCC#N	inactive	
CC(C)CCCCCCCOC(=O)c1ccccc1C(=O)OCCCCCCCC(C)C	inactive	
O=[N+]([O-])C=Cc1ccccc1		9.76 µM (active)
Nc1ccc(-c2ccc(N)c(N)c2)cc1N	inactive	

read-out: Decorin, DCN (gene 1634); test: BSK_MyoF_Decorin: BioMAP Diversity Plus: MyoF Assay for Decorin Biomarker Activity (AID 2284265); conditions: primary human lung fibroblasts
Summary of the method: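 Decorin protein was quantified by ELISA 24 h after chemical addition to primary human lung fibroblasts and analysed as increase over DMSO. Cytotoxicity was tracked in parallel cultures by SRB total-protein staining read at 560 nm.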

SMILES	outcome
CCCCCCCCCCCC#N	inactive
CC(C)CCCCCCCOC(=O)c1ccccc1C(=O)OCCCCCCCC(C)C	inactive
O=[N+]([O-])C=Cc1ccccc1	inactive
Nc1ccc(-c2ccc(N)c(N)c2)cc1N	inactive

read-out: not listed separately; test: BSK_MyoF_SRB: Viability Assessment in the BioMAP Diversity Plus: MyoF Assay (AID 2284267); conditions: primary human lung fibroblasts;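 further: total protein by SRB absorbance in parallel cultures as cytotoxicity measure; cells assessed 24 h after compound addition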
Summary of the method: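 Human lung fibroblasts, 24 h after chemical dosing; total protein measured by 0.1% sulforhodamine B staining after 10% TCA fixation, read at 560 nm, fitted relative to DMSO baseline.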

SMILES	AC50	outcome
CCCCCCCCCCCC#N	30.5 µM (active)	
CC(C)CCCCCCCOC(=O)c1ccccc1C(=O)OCCCCCCCC(C)C		inactive
O=[N+]([O-])C=Cc1ccccc1	20 µM (active)	
Nc1ccc(-c2ccc(N)c(N)c2)cc1N		inactive

read-out: Matrix Metallopeptidase 1 (MMP1), MMP1 (gene 4312); test: BSK_MyoF_MMP1: BioMAP Diversity Plus: MyoF Assay for Matrix Metallopeptidase 1 (MMP1) Biomarker Activity (AID 2284268); conditions: primary human lung fibroblasts
Summary of the method: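 Human lung fibroblasts (MyoF system) exposed to chemical for 24 h in 96-well format; MMP1 biomarker quantified by ELISA, with activity fitted in the positive direction relative to DMSO baseline.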

SMILES	AC50	outcome
CCCCCCCCCCCC#N	33.7 µM (active)	
CC(C)CCCCCCCOC(=O)c1ccccc1C(=O)OCCCCCCCC(C)C		inactive
O=[N+]([O-])C=Cc1ccccc1		inactive
Nc1ccc(-c2ccc(N)c(N)c2)cc1N		inactive
